In the library only some 2.4% were active in any assay of this set; here they are far more common.
Mcl1-Bid inh: Mcl-1/Bid interaction inhibition; Q07820; inhibition, % at 21.7 µM; TR-FRET Mcl-1/Bid-Dy647 peptide binding, 1536-well; 220,000 tested, 0.97% active; AID 1021;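 active means compounds that cut the binding signal by more than half at the single screening dose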;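 further: His-tagged Mcl-1 with europium anti-His antibody binding Bid BH3 peptide; 0% = Mcl-1 plus peptide wells and 100% = peptide-only wells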
Target sequence (Q07820 whole entry, looked up): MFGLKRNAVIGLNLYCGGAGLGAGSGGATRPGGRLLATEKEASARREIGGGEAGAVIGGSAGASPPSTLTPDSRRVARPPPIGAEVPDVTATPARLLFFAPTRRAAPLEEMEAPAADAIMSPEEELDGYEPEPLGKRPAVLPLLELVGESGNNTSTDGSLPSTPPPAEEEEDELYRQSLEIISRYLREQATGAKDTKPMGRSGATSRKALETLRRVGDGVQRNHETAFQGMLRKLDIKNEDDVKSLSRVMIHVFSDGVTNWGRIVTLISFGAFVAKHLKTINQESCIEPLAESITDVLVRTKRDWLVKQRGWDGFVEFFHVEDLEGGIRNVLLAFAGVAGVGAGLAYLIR
Mcl1-Noxa inh: Mcl-1/Noxa interaction inhibition; Q07820; TR-FRET Mcl-1/Noxa peptide binding, 2 h; inhibition, % at 21.7 µM; 220,000 tested, 1.5% active; AID 1022;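 active means compounds that cut the protein-peptide binding signal by more than 50% relative to plate controls in a single-dose test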;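 further: His-tagged Mcl-1 with rhodamine Noxa BH3 peptide and terbium anti-His antibody; 0% = Mcl-1 plus Noxa peptide wells and 100% = peptide-only wells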
Bim-Mcl-1: disrupts Bim peptide binding to human Mcl-1; Q07820; Bead-based flow cytometry, Bim peptide-Mcl-1 binding; inhibition, % at 10 µM; 190,000 tested, 0.1% active; AID 1009; in the data active means inhibition above about 40%;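 further: 0% = no compound tracer wells and 100% = peptide blocker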
MCL1-BIM inh: MCL1-BIM-BH3 interaction inhibition (human) | Q07820 | GST-MCL1 / FITC-Bim-BH3 fluorescence polarization | inhibition, % at 10.9 µM | 320,000 tested, 0.68% active;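 active means inhibition above the mean inhibition of all tested compounds plus 3 SD, set per campaign, cut at about 40% in these data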;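 further: 0% = DMSO wells and 100% = unlabeled Bim-BH3 peptide control; higher means more loss of mP so more displacement of Bim peptide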
TNF necrop inh: inhibitors of TNF-alpha induced necroptosis in Jurkat FADD-/- cells. Jurkat FADD-/- TNF necroptosis rescue, ATP luminescence, 24 h; 0 = TNF only, 100 = no-TNF cells. activation (protection from cell death), % at 10 µM. 220,000 tested, 0.068% active. AID 463075;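 active means activation, meaning protection from cell death, of at least 50% relative to plate controls; inactive means activation below 50%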;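 further: necroptosis triggered by 40 ng/mL TNF-alpha added together with compound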
zVAD death inh: L929 zVAD cell death inhibition; L929 zVAD necroptosis rescue, ATP luminescence, 24 h; with zVAD 60 µM; viability rescue, % at 10 µM; 220,000 tested, 0.38% active; AID 1377;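 active means activation, scaled between plate controls, above about 75%, limit read from the data; inactive means activation under that limit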;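 further: 0% = zVAD with DMSO and 100% = DMSO alone without zVAD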
BCLXL inh confirm: Bcl-xL (human) inhibition, MCL1 counter-screen confirmation; GST-Bcl-xL / FITC-Bim BH3 peptide FP binding; AID 2166; shares compounds with MCL1-BIM inh; inhibition, % at 10.9 µM; 1,700 tested, 54% active;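 active means inhibition above a cutoff equal to the mean inhibition of all tested compounds plus 3 SD, cut at about 30% in these data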;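 further: 0% = DMSO wells and 100% = unlabeled Bim BH3 control peptide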
Target sequence (Q07817 whole entry, looked up): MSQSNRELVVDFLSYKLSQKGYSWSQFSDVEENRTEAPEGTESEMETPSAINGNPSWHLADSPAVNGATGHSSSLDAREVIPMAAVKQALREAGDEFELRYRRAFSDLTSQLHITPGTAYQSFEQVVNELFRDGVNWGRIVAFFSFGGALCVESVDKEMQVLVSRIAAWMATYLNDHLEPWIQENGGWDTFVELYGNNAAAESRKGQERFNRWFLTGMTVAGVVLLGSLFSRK
MCL1 BIM confirm: confirmation of human MCL1 and BIM-BH3 interaction inhibitors; shares compounds with MCL1-BIM inh; GST-MCL1 / FITC-Bim-BH3 fluorescence polarization; inhibition, % at 10.9 µM; 1,700 tested, 61% active; AID 2168;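 active means inhibition above the average of all tested compounds plus 3 SD, cut at about 40% in these data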;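 further: 0% = DMSO wells and 100% = unlabeled Bim-BH3 control peptide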
An asterisk follows results filed as active; nt = no result given; + = active, no number; ! = not active in a repeat.

SMILES | Mcl1-Bid inh | Mcl1-Noxa inh | Bim-Mcl-1 | MCL1-BIM inh | TNF necrop inh | zVAD death inh | BCLXL inh confirm | MCL1 BIM confirm
COc1ccc(S(=O)(=O)N2CCC(C(=O)N[C@@H](C)C(=O)NCc3ccncc3)CC2)cc1 | nt | nt | nt | -6 | nt | nt | nt | nt
O=C(c1cc(=O)c2ccccc2o1)N1CCN(c2cccc(Cl)c2)CC1 | -8 | 8 | 2 | 1 | 1 | 1 | nt | nt
O=C(Nc1cccc2ncccc12)C(c1ccccc1)c1ccccc1 | -24 | -4 | -1 | -7 | 0 | -1 | nt | nt
CC1=NN(c2cccc(C(=O)O)c2)C(=O)/C1=C\C=C\c1ccco1 | -16 | 98* | 0 | 81* | -6 | -1 | 30* | 68*
O=C(/C=C/c1ccco1)NC(=S)Nc1ccc(C(=O)O)cc1 | nt | nt | nt | 67* | nt | nt | 26 | 39
CCC(=O)Nc1c2c(nn1-c1ccc(F)cc1)CS(=O)(=O)C2 | nt | nt | nt | -8 | nt | nt | nt | nt
COCCn1c(SCc2ccc(C)cc2)nc2c1c(=O)[nH]c(=O)n2C | nt | nt | nt | -4 | nt | nt | nt | nt
O=c1oc2c(O)c(O)cc3c(=O)oc4c(O)c(O)cc1c4c23 | 76* | 86* | 10 | 97* | 1 | 1 | 79* | 98*
CC1(C)CC(=O)C(C=Nc2cccnc2/N=C/C2=C(O)CC(C)(C)CC2=O)=C(O)C1 | -52 | -55 | -1 | 63* | 1 | -1 | 8 | 2
COc1ccccc1NC(=O)/C(C#N)=C/c1cccn1C | nt | nt | nt | 0 | nt | nt | nt | nt
Cc1ccc(C)n1-c1ccc(C(=O)O)cc1 | -48 | 62* | -3 | 45* | 1 | 1 | 21 | 41*
CCOc1cc(C=O)ccc1OCC(N)=O | -20 | 17 | -1 | 4 | 0 | 24 | nt | nt
O=C(O)CN1C(=O)/C(=C\c2ccccc2OCc2ccc(Cl)cc2Cl)SC1=S | nt | nt | nt | 55* | nt | nt | 31* | 45*
Clc1cccc(C2Nc3cccc4cccc(c34)N2)c1 | nt | nt | nt | 46* | nt | nt | 25 | 41*
Cc1ccc(/C=C2/NC(=O)N(Cc3ccc(Br)cc3)C2=O)o1 | -15 | 19 | -1 | 46* | 1 | 1 | -2 | 21
CCCCC1OC2(C)OC(=N)C1(C#N)C(C#N)(C#N)C2c1ccccc1 (stereo not given) | -45 | -7 | -5 | 11 | -1 | 1 | nt | nt
O=C1SC(SCc2ccccc2)=N/C1=C\c1ccco1 | -24 | 23 | -1 | 43* | -3 | 1 | 8 | 16
COC(=O)c1cc2c(C)c(C)c3ccccn3c-2c1C(=O)OC | -19 | -6 | 2 | 115* | -13 | -1 | 71* | 81*
CNC(=S)N(CCCO)Cc1cc2cc3c(cc2[nH]c1=O)OCO3 | nt | nt | nt | 8 | nt | nt | nt | nt
Cc1c(C(=O)c2ccc(F)cc2F)c2ccccn2c1CCC#N | nt | nt | nt | 117* | nt | nt | 5 | 6
Cc1ccc(S(=O)(=O)CCC(=O)OCc2ccc(S(=O)(=O)C(C)C)cc2)cc1 | -17 | 5 | 0 | 12 | 0 | 2 | nt | nt
Cc1coc2c(C)c3oc(=O)c(CCC(=O)NCc4ccccn4)c(C)c3cc12 | nt | nt | nt | -5 | nt | nt | nt | nt
O=C(O)c1cc(-c2ccco2)nc2ccc(Br)cc12 | 26 | 84*! | 4 | 141*! | 0 | 0 | 45* | 89*
C/C(N)=C(/C#N)C(=O)CSc1nnc(Nc2cccc(C)c2)s1 | -25 | 36 | -1 | 40* | 1 | 0 | 14 | 41*
CC1C2C(c3ccccc3)N(C)C(=O)N(C)C2N(C)C(=O)N1C (stereo not given) | -27 | 1 | -1 | 55* | 0 | 0 | 38* | 45*
SMILES | Mcl1-Bid inh | Mcl1-Noxa inh | Bim-Mcl-1 | MCL1-BIM inh | TNF necrop inh | zVAD death inh | BCLXL inh confirm | MCL1 BIM confirm
COc1ccc(CCNc2nc3ccccc3n3nnnc23)cc1OC | -3 | 20 | 3 | 55* | -3 | 0 | 29 | 30
CCc1ccccc1NC(=O)N[C@H](C(=O)O)C(C)CC (stereo not given in full) | -15 | -3 | -5 | 5 | 0 | 1 | nt | nt
Cc1ccc(CSC2=Nc3ccccc3C3=NC(=O)CN23)cc1 | -10 | 6 | -1 | -4 | -1 | 1 | nt | nt
O=C1CSC(c2ccc(Cl)cc2)N1c1cccnc1 (stereo not given) | -10 | 13 | nt | 5 | 5 | 0 | nt | nt
O=C(CCCn1ncn2c(cc3occc32)c1=O)NCc1cccc(Cl)c1 | nt | nt | nt | -10 | nt | nt | nt | nt
Cc1onc(-c2ccccc2)c1C(=O)NC1CCC(C)CC1 (stereo not given) | nt | nt | nt | -1 | nt | nt | nt | nt
COC(=O)CCCC(=O)N1CCCC(CCC(=O)NCc2ccc(F)c(F)c2)C1 (stereo not given) | -1 | 6 | -1 | -13 | 1 | 1 | nt | nt
CCOc1ccc(/C=C2\SC(=S)N(C(C(=O)O)c3ccccc3)C2=O)cc1OC (stereo not given) | 10 | 22 | nt | -12 | -1 | 1 | nt | nt
O=c1oc2c3c4c(cc2s1)CCCN4CCC3 | -16 | 51* | 3 | 165* | -3 | -1 | 99* | 120*
NC(=O)c1c(NC(=O)c2ccncc2)sc2c1CCCC2 | -53 | 19 | 2 | -1 | -1 | 59 | nt | nt
O=C(Nc1cc(Cl)cc(Cl)c1)Nc1cnccn1 | nt | nt | nt | 4 | nt | nt | nt | nt
CN1C=CC2=C(C#N)C(N)C(C#N)(C#N)C(c3ccccc3)C2C1 (stereo not given) | -28 | -9 | -1 | 90* | -1 | 1 | 40* | 56*
COc1ccc(C=NCC2COc3ccccc3O2)cc1OC (stereo not given) | -10 | 17 | -1 | 0 | -7 | 0 | nt | nt
On1ccccc1=S | nt | nt | nt | 68* | nt | nt | 2 | 2
O=C1C=C(c2cccc3c2sc2ccccc23)C[C@@H](c2ccc(F)cc2)C1 | nt | nt | nt | 5 | nt | nt | nt | nt
Cc1ccc(S(=O)(=O)N2CCN(C(=O)c3cccc(-n4cccc4)c3)CC2)cc1 | nt | nt | nt | 16 | nt | nt | nt | nt
COc1ccccc1CNCC(=O)Nc1ccc(N(C)C)cc1 | nt | nt | nt | 86* | nt | nt | 61* | 61*
Cn1c(NCCc2ccccc2)cc(=O)n(C)c1=O | -24 | -4 | -3 | 1 | 0 | 1 | nt | nt
CCn1c(SCC(=O)c2ccc(O)c(O)c2)nnc1-c1ccccc1OC | -81 | 8 | 1 | 45* | -4 | 1 | 14 | 41*
Cc1ccnc(Nc2nc(-c3ccc(F)cc3)cs2)c1 | nt | nt | nt | 12 | nt | nt | nt | nt
Oc1ccccc1-c1nc(NCCN2CCOCC2)c2ccccc2n1 | -16 | 29 | -3 | 0 | -2 | 72 | nt | nt
O=C(CCCN1C(=O)/C(=C\c2ccco2)SC1=S)Nc1ccc(O)cc1C(=O)O | nt | nt | nt | 71* | nt | nt | 51* | 77*

Screening results from PubChem.
